Assay [1] deals with Thyrotropin receptor (Homo sapiens) (UniProt P16473). Description: qHTS assay to identify small molecule antagonists of the thyroid stimulating hormone receptor (TSHR) signaling pathway (AID 1259385; calls by dose curve; also: nearly all actives have a fitted effect of over 20% in size). In a few lines: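 TSHR-HEK293 cells were plated and held 18 h at 37C/5% CO2, then given compound plus Ro20-1724 and stimulated with TSH at 1.5 ng/mL final. After 30 min at room temperature, cAMP was detected with cAMP-d2/anti-cAMP-cryptate (1 h) by fluorescence.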

Assay [2] in a line: qHTS assay to identify small molecule agonists of the estrogen receptor alpha (ER-alpha) signaling pathway in the presence of an antagonist - cell viability counter screen (AID 1259386).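 Also: series mostly up to about 92 µM; cells exposed to compounds for 22 h at 37 °C before the viability read; nearly all actives have a fitted effect of over 30% in size.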 In a few lines:
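Fluorescent CellTiter-Fluor viability signal from VM7Luc4E2 cells, with the reagent added during the final hour of a 22hr compound exposure at 37C in the presence of 10.0nM ICI-182,780.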
On the technique in general: qHTS replaces the single test concentration by a dilution series.

A short description of assay [3]: qHTS assay to identify small molecule antagonists of the progesterone receptor (PR) signaling pathway - cell viability counter screen (AID 1346798). Also: series mostly up to about 92 µM; nearly all actives have a fitted effect of over 50% in size. The gist of the method: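 Viability was determined by ATP-based luminescence (CellTiter-Glo) in PR-UAS-bla HEK293T cells cultured in 2% charcoal-stripped serum and incubated 16 hr with compounds under R5020 stimulation.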

Assay [4] in a line: qHTS assay to identify small molecule agonists of the progesterone receptor (PR) signaling pathway - cell viability counter screen (AID 1346799; calls by dose curve; also: nearly all actives have a fitted effect of over 45% in size). The gist of the method: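 Viability was scored by ATP luminescence (CellTiter-Glo, 30 min, room temperature) in the same wells used for the reporter readout, after 16 hr compound exposure of PR-UAS-bla HEK293T cells.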
A short description of assay [5]: qHTS assay to identify small molecule antagonists of the TGF-beta/Smad signaling pathway - cell viability counter screen (AID 1346824). Also: nearly all actives have a fitted effect of over 50% in size. In a few lines: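 SBE-bla HEK 293T cells were plated overnight at 37 C, then given compounds in DMSO plus TGF-beta1 (added as 0.25 ng/mL solution) for 5 hr. After the bla read, CellTiter-Glo was added to the same wells and luminescence read after 30 min at room temperature.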

Assay [6] is described as follows: qHTS assay to identify small molecule agonists of the TGF-beta/Smad signaling pathway - cell viability counter screen (AID 1346829). Also: top concentration of the series differs between compounds; nearly all actives have a fitted effect of over 45% in size. The gist of the method: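 CellTiter-Glo luminescence readout; SBE-bla HEK 293T cells, overnight plating, compound 5 hr at 37 C/5% CO2, then bla substrate 2 hr RT, then CellTiter-Glo 30 min RT.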
Assay [7] can be described thus: qHTS assay to identify small molecule agonists of the TGF-beta/Smad signaling pathway (AID 1346859; active = well fitted activation curve with a large enough effect in the signal ratio in the repeat runs, not every such curve was filed as active; the % refers to the signal ratio; also: series mostly up to about 77 µM). In a few lines: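 Dual-wavelength fluorescence (460/530 nm emission) quantified beta-lactamase expression under the Smad binding element in HEK 293T cells following 5 hr compound treatment at 37 C.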
Assay [8] is described as follows: Human pregnane X receptor (PXR) small molecule agonists, qHTS cell viability counter screen (AID 1346977). Also: nearly all actives have a fitted effect of over 50% in size. The gist of the method: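 HepG2 cells stably carrying the PXR-Luc reporter are cultured with 5% charcoal-stripped FBS and treated with compounds for 24hr. CellTiter-Fluor is added at 23hr and fluorescence is read after 1hr.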
Assay [9] in a line: Caspase-3/7 induction in CHO-K1 cells by small molecules, qHTS cell viability counter screen (AID 1346979). Also: nearly all actives have a fitted effect of over 35% in size. In a few lines: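 Seeding: 1,500 CHO-K1 cells/well. Rest: 5hr, 37C. Treatment: compounds in DMSO, 16hr. Read: CellTiter-Fluor, 1hr, fluorescence.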
A short description of assay [10]: Caspase-3/7 induction in CHO-K1 cells by small molecules, qHTS assay (AID 1346980). Also: nearly all actives have a fitted effect of over 15% in size. In a few lines:
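Wild-type cells were seeded at 1,500 per well and settled 5 hr at 37 C, 5% CO2, then exposed to DMSO-dissolved compounds for 17 hr. Caspase-Glo 3/7 reagent was added, and luminescence was read after 30min at room temperature.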

Assay [11] is described as follows: Caspase-3/7 induction in HepG2 cells by small molecules, qHTS cell viability counter screen (AID 1346981). Also: series mostly up to about 92 µM; nearly all actives have a fitted effect of over 30% in size. In a few lines:
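Counter screen for cytotoxicity: HepG2 exposed 16 hr to compounds, then CellTiter-Fluor viability signal (fluorescence, 1 hr reagent incubation).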

The target of assay [12] is Nuclear receptor subfamily 1 group I member 2 (Homo sapiens) (UniProt O75469). Nature of the assay: Human pregnane X receptor (PXR) small molecule agonists, qHTS assay (AID 1346982). Also: nearly all actives have a fitted effect of over 35% in size. Also: potency is read from the fitted curve at half-maximal effect. In a few lines:
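Luminescence (ONE-Glo, 30 min RT) after 24 hr compound exposure of PXR-Luc HepG2 cells; cells rested 5 hr post-plating in 5% charcoal-stripped FBS medium.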

The target in assay [13] is Progesterone receptor (Homo sapiens) (UniProt P06401). Description: qHTS assay to identify small molecule antagonists of the progesterone receptor (PR) signaling pathway (AID 1346795; active = well fitted inhibition curve with a large enough effect in the signal ratio in the repeat runs, not every such curve was filed as active; the % refers to the signal ratio). The gist of the method: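 After 6 hr plating at 37C in 2% stripped-serum medium, PR-UAS-bla HEK293T cells got compounds, then 1 nM R5020. Sixteen hours later, LiveBLAzer substrate was applied for 2 hr at room temperature and fluorescence was recorded.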

In assay [14] the target is Nuclear receptor subfamily 1 group I member 2 (Rattus norvegicus) (UniProt Q9R1A7). Description: Rat pregnane X receptor (rPXR) activation by small molecules, qHTS assay (AID 1346983). Also: nearly all actives have a fitted effect of over 20% in size. Particulars: rPXR luciferase reporter cells, One-Glo luminescence, 24 h; stronger effect = higher value. The gist of the method: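 Cell-based rPXR luciferase reporter assay, 2,000 cells per well, rested 5hr at 37 C before compound addition in DMSO, then 24 hr at 37 C. One-Glo reagent was added and luminescence read after 30 min at room temperature.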

Assay [15] deals with Nuclear receptor subfamily 1 group I member 2 (Homo sapiens) (UniProt O75469). Nature of the assay: CYP3A4 induction through human pregnane X receptor (PXR) by small molecules, qHTS assay (AID 1346984). Also: nearly all actives have a fitted effect of over 40% in size. In a few lines: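 DPX-2 reporter cells; 24h cpd, 37C; Luciferin-IPA 3uM final x3h; One-Glo 30 min RT; lumi read.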
The target is the same in assay [16]. Nature of the assay: Human pregnane X receptor (PXR) activation by small molecules, qHTS assay (AID 1346985). Also: nearly all actives have a fitted effect of over 40% in size. The gist of the method: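 DPX-2 cells (HepG2 co-transfected with a PXR response element and a CYP3A4-promoter luciferase construct) were seeded at 2,000 per well, rested 5 hr at 37C, then exposed to DMSO-dissolved compounds for 24 hr. Activation was read as luciferase luminescence.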

Assay [17] deals with Thyrotropin-releasing hormone receptor (Homo sapiens) (UniProt P34981). Nature of the assay: qHTS assay to identify small molecule antagonists of the thyrotropin-releasing hormone receptor (TRHR) signaling pathway (AID 1346877; active = well fitted inhibition curve with a large enough effect in the repeat runs, not every such curve was filed as active; also: series mostly up to about 51 µM). In a few lines:
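In this cell-based calcium flux format, HEK293 cells expressing TRHR received test compound for 5 min before the agonist TRH (1 nM final). Dye loading lasted 2 h at 37 °C.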

The target is the same in assay [18]. Nature of the assay: qHTS assay to identify small molecule agonists of the thyrotropin-releasing hormone receptor (TRHR) signaling pathway (AID 1346891; calls by dose curve; also: series mostly up to about 58 µM). In a few lines:
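Kinetic fluorescence (3 min, 1 s intervals) reported intracellular calcium after compound transfer onto TRHR-Hek293 cells pre-loaded with dye for 2 h at 37 °C.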

Assay [19] in a line: Caspase-3/7 induction in HepG2 cells by small molecules, qHTS assay (AID 1346978). Also: nearly all actives have a fitted effect of over 15% in size. In a few lines: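 Wild-type HepG2 cells (2,000/well) were settled 5 h at 37 C, 5% CO2, then exposed to compounds in DMSO for 17 h. Caspase-3/7 activity was read by luminescence 30 min after adding Caspase-Glo 3/7 reagent at room temperature.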
Assay [20] has as its target Progesterone receptor (Homo sapiens) (UniProt P06401). Description: qHTS assay to identify small molecule agonists of the progesterone receptor (PR) signaling pathway (AID 1346784; calls by dose curve; also: nearly all actives have a fitted effect of over 30% in size). In a few lines: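 The screen uses PR-UAS-bla HEK 293T cells in charcoal-stripped serum (2%). Compounds are applied for 16 hr at 37C after a 6 hr pre-incubation, and reporter activity is detected with a FRET beta-lactamase substrate after 2 hr at room temperature.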

A number with no mark means an inactive call. Records with an inconclusive call do not appear. Calls of active or inactive are those of the source. Unless noted, calls follow the shape of the dose curve; as a rule, active = well fitted curve in the direction sought with a large enough effect in the repeat runs; inconclusive = weak or mixed curves; inactive = no such curve, though single readings can be large; an effect the other way counts as inactive or inconclusive.
% is scaled to controls: 0 for no effect and ±100 for the full control effect.

Chain of Nuclear receptor subfamily 1 group I member 2 (Homo sapiens) (O75469 whole entry, looked up): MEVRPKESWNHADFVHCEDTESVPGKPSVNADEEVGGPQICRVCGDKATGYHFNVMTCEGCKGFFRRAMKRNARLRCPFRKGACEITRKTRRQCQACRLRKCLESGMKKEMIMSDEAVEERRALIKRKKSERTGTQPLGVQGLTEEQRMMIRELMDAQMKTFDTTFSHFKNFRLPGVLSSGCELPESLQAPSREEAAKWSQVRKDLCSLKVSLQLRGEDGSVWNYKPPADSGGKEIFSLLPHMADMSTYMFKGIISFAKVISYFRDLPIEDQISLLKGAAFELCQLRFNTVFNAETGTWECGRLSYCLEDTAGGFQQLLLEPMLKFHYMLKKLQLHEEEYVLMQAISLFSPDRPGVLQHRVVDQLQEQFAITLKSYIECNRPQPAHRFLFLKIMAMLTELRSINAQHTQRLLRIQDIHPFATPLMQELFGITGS
Chain of Thyrotropin receptor (Homo sapiens) (P16473 whole entry, looked up): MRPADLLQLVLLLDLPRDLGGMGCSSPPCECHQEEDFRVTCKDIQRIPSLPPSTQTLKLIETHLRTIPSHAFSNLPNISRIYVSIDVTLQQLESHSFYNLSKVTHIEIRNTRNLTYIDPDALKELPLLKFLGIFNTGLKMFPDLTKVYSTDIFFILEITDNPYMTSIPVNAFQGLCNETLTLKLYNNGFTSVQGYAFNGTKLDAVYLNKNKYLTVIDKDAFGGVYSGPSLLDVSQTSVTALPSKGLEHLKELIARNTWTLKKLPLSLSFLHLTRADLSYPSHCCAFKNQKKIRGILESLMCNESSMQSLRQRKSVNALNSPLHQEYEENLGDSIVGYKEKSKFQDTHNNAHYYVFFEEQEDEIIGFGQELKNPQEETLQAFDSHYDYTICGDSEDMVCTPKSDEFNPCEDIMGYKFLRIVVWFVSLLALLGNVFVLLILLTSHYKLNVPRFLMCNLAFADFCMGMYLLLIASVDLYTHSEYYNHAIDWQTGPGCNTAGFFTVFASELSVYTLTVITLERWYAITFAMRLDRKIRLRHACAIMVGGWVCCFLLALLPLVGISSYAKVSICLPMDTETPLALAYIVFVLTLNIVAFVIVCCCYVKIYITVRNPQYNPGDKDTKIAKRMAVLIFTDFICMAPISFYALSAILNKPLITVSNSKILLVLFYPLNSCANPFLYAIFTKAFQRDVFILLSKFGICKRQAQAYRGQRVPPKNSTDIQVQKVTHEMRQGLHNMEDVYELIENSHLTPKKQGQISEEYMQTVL
Chain of Progesterone receptor (Homo sapiens) (P06401 whole entry, looked up): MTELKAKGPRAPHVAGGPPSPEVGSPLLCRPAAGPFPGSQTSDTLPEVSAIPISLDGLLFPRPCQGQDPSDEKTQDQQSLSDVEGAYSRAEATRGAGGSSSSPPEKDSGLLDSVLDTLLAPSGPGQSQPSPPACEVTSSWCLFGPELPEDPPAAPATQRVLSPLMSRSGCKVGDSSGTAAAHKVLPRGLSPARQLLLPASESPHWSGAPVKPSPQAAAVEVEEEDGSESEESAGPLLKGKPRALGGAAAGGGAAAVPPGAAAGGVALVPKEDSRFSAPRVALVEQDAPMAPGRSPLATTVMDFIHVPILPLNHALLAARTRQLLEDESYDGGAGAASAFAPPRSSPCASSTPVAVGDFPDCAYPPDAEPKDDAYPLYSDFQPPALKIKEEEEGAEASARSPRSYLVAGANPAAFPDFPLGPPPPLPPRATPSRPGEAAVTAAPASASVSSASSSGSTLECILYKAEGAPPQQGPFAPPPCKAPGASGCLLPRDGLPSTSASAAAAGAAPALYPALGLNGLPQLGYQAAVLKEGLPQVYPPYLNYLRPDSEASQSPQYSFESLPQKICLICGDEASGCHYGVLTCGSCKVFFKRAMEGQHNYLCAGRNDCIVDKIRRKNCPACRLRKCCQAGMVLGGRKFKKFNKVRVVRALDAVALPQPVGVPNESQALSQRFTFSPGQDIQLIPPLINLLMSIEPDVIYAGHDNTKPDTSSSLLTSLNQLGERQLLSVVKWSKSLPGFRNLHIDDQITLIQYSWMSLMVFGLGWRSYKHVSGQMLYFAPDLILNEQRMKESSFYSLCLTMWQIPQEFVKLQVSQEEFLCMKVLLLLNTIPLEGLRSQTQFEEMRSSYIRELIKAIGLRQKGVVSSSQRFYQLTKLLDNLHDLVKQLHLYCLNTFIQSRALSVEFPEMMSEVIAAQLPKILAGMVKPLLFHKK
Chain of Thyrotropin-releasing hormone receptor (Homo sapiens) (P34981 whole entry, looked up): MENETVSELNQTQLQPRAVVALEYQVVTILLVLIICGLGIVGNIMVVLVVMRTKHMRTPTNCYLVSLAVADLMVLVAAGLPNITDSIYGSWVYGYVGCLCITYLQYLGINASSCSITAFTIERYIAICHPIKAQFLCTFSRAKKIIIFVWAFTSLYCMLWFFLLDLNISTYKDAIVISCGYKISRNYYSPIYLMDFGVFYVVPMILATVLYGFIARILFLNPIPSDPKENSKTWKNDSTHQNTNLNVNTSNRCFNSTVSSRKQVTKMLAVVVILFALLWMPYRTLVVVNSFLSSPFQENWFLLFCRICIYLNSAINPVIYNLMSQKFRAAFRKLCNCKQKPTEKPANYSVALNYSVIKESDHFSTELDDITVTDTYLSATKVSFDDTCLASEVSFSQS
Chain of Nuclear receptor subfamily 1 group I member 2 (Rattus norvegicus) (Q9R1A7 whole entry, looked up): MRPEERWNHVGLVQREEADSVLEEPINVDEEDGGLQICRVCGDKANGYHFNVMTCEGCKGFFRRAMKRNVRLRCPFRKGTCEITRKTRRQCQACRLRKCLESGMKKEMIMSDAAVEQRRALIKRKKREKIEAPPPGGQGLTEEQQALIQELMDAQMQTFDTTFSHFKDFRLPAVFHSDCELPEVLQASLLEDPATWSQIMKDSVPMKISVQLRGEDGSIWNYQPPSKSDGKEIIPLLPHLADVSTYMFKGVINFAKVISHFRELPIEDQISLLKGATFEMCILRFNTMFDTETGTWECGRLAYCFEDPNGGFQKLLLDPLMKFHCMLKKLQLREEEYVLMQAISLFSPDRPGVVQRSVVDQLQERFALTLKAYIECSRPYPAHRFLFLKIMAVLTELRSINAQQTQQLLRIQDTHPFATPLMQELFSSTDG

Regarding `COC(=O)c1c(Cl)c(Cl)c(C(=O)OC)c(Cl)c1Cl`, the Potency entry in assay [1], in [2], in assay [3], in assay [4], in assay [5] and in [8] was “inactive” each time. In addition, the Potency entry in assay [9] and in assay [11] was “inactive” each time. Besides, the result in assay [6], in assay [7] and in assay [10] was inactive. For the same molecule, the Potency in assay [12] was 21.7 µM (active).
In the case of `NC(=O)c1cn(Cc2c(F)cccc2F)nn1`, the Potency result in assay [1], in [2], in assay [13], in assay [3], in [4] and in assay [5] was “inactive” in each case. Further, the Potency entry in assay [9], in [11], in assay [12], in assay [15] and in assay [16] was “inactive” each time. For the same molecule, the outcome in assay [6], in assay [7] and in assay [10] was inactive. In assay [14], the max activation is -1.62%.
With `CC(=O)OCC(CCn1cnc2cnc(N)nc21)COC(C)=O`, the Potency result in [1], in assay [2], in [13], in assay [4], in assay [5] and in assay [8] was “inactive” each time. The Potency result in [19], in [9], in [11], in [12], in assay [15] and in [16] was “inactive” in each case. Moreover, the result in assay [6], in assay [7], in assay [17], in [18] and in assay [10] was inactive. Moreover, in assay [14], the max activation was -0.776%.
Regarding `CCC(C)S` (stereo not drawn), the activity change, negative = inhibition in assay [1] was -0.487% [at 3.27 µM]; in [13], 8.27% [at 3.27 µM]. Also, the activity change, negative = cytotoxicity in [2] was 1.97% [at 3.27 µM]; in assay [3], -5.62% [at 3.27 µM]; in [4], 1.88% [at 3.27 µM]; in [6], 8.43% [at 2.72 µM]; in assay [8], 2.43% [at 3.27 µM]; in assay [9] it was 5.39% [at 3.27 µM]. In addition, the activity change, negative = cytotoxicity in assay [11] is -0.646% [at 3.27 µM]. Further, in assay [5], the viability change, negative = cytotoxic was -5.42% [at 2.72 µM]. Besides, the figures for the activation in assay [7], in assay [18] and in assay [12] were -0.527% [at 2.72 µM], 0.209% [at 2.04 µM] and -2.18% [at 3.27 µM], respectively. Also, the activity, negative = inhibition in [17] was -1.08% [at 1.81 µM]. The caspase activation in assay [19] was -0.355% [at 3.27 µM]. Further, the caspase-3/7 activation in [10] was 1.28% [at 3.27 µM].
In the case of `CC1(C)C(O)C(C)(C)C1O` (stereo not drawn), the Potency result in [1], in [2], in assay [3], in assay [4], in assay [5] and in [19] was “inactive” each time. Further, the Potency result in assay [9], in assay [11] and in assay [12] was “inactive” each time. The molecule was called inactive in assay [6], in assay [7] and in assay [10].
Regarding `Cc1cccc(C)c1NC(=O)C(C)N` (stereo not drawn), the Potency result in assay [1], in assay [2], in assay [3], in assay [5], in assay [19] and in assay [9] was “inactive” in each case. The Potency result in assay [11], in [12], in [15] and in assay [16] was “inactive” each time. Further, the result in assay [6], in assay [7] and in assay [10] was inactive. Moreover, in assay [14], the max activation was -0.615%.
Turning to `CCCCCCOC(=O)CCCCC(=O)OCCCCCC`, the Potency entry in assay [1], in assay [2], in assay [13], in assay [3], in assay [4] and in [5] was “inactive” throughout. Besides, the Potency result in assay [8], in assay [19], in assay [9], in assay [11] and in assay [12] was “inactive” in each case. In addition, the result in [6], in assay [7], in [17], in assay [18] and in assay [10] was inactive.
Turning to `N=C(N)c1ccccc1`, the Potency result in assay [1], in [20], in assay [13], in assay [3], in assay [4] and in [5] was “inactive” throughout. Besides, the Potency entry in [19], in assay [9], in assay [11] and in assay [12] was “inactive” throughout. Further, the molecule was classed as inactive in [6], in [7], in [17], in [18] and in [10].

The record behind these values is PubChem BioAssay (Tox21).
